# Results published in ChEMBL document CHEMBL2218924, “A broad activity screen in support of a chemogenomic map for kinase signalling research and drug discovery” (Biochem J, 2013).
# Tests used:
# [1] = target: T1, Ephrin type-B receptor 1 (Homo sapiens) (UniProt P54762); settings: at 10 µM
# T1 sequence (whole entry): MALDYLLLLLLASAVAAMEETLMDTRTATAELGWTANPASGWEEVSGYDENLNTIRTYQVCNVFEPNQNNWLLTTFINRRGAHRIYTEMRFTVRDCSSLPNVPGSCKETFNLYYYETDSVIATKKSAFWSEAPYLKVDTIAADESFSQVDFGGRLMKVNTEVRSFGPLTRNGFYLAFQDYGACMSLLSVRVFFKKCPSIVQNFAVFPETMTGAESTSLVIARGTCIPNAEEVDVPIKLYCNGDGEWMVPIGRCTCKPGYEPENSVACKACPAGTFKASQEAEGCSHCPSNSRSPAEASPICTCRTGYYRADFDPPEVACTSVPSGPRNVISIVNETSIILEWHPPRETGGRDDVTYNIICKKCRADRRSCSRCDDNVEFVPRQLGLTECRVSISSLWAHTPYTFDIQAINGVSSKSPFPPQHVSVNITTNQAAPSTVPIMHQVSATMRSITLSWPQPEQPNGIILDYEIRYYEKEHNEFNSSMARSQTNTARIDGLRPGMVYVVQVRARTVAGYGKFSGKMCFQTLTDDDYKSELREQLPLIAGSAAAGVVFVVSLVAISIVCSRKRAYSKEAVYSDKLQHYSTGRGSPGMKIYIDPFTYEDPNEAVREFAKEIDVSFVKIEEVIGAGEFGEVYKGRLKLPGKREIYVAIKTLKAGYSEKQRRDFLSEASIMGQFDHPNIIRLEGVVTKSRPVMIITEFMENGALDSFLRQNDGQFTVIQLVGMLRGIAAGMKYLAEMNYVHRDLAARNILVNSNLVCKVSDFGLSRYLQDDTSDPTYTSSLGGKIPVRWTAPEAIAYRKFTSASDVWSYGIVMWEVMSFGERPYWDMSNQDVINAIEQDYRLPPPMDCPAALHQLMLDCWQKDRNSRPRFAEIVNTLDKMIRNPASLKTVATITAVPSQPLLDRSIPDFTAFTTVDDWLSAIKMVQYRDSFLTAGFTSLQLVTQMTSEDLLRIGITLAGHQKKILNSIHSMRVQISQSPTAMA
# [2] = target: T2, Ephrin type-B receptor 2 (Homo sapiens) (UniProt P29323); settings: at 1 µM
# T2 sequence (whole entry): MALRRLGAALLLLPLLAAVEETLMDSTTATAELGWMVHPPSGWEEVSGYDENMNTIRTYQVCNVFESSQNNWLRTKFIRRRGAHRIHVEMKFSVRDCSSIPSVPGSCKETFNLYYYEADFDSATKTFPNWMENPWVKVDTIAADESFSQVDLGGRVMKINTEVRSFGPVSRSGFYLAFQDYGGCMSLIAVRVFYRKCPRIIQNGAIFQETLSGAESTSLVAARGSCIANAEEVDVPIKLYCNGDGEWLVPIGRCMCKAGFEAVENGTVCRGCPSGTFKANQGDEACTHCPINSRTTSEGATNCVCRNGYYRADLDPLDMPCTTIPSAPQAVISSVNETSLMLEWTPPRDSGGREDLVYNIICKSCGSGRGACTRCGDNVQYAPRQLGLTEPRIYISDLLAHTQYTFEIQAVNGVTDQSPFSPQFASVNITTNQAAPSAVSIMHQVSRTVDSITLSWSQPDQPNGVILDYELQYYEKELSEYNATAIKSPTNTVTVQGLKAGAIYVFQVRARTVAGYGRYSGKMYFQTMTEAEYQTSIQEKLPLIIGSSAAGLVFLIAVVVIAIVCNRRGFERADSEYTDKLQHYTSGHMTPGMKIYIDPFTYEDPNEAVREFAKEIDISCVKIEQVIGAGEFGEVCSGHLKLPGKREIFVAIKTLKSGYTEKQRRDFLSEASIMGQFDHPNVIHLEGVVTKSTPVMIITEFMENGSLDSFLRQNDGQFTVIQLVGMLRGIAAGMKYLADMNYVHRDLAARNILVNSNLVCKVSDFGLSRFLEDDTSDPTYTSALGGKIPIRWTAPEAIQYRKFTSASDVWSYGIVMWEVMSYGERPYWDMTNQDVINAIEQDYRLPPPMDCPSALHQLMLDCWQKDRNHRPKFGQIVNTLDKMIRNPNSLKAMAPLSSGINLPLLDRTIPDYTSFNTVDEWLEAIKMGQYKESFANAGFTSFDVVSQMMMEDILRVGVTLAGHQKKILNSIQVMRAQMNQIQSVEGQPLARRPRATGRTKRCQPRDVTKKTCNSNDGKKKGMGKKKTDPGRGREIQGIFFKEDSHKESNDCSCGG
# [3] = target: T2, Ephrin type-B receptor 2 (Homo sapiens); settings: at 10 µM
# [4] = target: T3, Ephrin type-B receptor 3 (Homo sapiens) (UniProt P54753); settings: at 1 µM
# T3 sequence (whole entry): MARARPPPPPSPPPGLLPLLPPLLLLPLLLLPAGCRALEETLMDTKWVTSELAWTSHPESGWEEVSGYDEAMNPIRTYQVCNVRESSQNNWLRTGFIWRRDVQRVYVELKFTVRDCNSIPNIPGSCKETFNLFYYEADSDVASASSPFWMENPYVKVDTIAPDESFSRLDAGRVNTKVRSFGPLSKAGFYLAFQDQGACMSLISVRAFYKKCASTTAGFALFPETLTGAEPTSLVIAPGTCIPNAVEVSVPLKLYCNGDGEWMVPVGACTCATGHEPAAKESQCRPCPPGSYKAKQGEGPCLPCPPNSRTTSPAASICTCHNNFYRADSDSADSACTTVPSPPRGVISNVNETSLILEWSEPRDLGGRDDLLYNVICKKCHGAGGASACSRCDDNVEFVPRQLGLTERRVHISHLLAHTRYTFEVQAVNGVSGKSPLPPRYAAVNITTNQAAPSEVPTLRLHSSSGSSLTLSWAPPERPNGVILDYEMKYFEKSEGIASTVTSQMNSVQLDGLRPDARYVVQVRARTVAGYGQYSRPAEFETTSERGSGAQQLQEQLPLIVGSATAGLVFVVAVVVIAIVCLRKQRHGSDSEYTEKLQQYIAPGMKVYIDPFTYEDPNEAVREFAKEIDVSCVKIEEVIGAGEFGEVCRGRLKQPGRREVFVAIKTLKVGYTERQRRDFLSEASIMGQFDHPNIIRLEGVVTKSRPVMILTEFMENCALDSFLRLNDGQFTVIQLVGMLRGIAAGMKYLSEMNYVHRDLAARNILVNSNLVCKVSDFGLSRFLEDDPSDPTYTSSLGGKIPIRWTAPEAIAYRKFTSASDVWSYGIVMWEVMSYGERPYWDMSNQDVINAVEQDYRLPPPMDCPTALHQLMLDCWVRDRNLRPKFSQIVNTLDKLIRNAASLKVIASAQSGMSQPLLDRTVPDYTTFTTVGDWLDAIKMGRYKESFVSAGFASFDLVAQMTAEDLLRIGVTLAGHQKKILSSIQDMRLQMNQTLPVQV
# [5] = target: T3, Ephrin type-B receptor 3 (Homo sapiens); settings: at 10 µM
# [6] = target: T4, Ephrin type-B receptor 4 (Homo sapiens) (UniProt P54760); settings: at 1 µM
# T4 sequence (whole entry): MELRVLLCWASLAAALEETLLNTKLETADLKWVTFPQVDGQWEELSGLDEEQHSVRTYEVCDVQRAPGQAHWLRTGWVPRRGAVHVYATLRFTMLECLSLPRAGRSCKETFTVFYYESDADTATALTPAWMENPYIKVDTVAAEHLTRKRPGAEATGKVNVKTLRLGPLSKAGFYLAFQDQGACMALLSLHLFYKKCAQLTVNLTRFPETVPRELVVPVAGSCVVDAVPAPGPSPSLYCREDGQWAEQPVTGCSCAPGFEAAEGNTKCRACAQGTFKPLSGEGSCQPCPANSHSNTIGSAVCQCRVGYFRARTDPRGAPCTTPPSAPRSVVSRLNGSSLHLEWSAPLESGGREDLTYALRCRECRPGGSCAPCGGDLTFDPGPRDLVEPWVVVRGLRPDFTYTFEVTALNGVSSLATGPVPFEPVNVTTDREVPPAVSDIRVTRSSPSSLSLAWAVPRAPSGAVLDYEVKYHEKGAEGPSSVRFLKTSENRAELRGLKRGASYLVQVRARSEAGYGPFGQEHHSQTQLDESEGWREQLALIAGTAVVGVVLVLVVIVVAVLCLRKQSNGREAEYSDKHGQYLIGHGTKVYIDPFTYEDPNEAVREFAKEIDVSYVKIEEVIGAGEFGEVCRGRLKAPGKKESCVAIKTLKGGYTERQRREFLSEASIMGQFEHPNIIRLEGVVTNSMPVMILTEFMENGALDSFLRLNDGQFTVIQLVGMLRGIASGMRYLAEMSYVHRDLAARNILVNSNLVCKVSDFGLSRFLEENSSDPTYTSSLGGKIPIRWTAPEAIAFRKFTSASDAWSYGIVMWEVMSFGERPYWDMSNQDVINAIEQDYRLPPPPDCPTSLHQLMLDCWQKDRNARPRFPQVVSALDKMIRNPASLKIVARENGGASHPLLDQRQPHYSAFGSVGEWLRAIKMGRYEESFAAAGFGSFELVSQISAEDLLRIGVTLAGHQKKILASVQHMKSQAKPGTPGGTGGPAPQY
# [7] = target: T4, Ephrin type-B receptor 4 (Homo sapiens); settings: at 10 µM
# [8] = target: Receptor tyrosine-protein kinase erbB-4 (Homo sapiens) (UniProt Q15303); settings: at 1 µM
# Sequence of Receptor tyrosine-protein kinase erbB-4 (Homo sapiens) (Q15303 whole entry): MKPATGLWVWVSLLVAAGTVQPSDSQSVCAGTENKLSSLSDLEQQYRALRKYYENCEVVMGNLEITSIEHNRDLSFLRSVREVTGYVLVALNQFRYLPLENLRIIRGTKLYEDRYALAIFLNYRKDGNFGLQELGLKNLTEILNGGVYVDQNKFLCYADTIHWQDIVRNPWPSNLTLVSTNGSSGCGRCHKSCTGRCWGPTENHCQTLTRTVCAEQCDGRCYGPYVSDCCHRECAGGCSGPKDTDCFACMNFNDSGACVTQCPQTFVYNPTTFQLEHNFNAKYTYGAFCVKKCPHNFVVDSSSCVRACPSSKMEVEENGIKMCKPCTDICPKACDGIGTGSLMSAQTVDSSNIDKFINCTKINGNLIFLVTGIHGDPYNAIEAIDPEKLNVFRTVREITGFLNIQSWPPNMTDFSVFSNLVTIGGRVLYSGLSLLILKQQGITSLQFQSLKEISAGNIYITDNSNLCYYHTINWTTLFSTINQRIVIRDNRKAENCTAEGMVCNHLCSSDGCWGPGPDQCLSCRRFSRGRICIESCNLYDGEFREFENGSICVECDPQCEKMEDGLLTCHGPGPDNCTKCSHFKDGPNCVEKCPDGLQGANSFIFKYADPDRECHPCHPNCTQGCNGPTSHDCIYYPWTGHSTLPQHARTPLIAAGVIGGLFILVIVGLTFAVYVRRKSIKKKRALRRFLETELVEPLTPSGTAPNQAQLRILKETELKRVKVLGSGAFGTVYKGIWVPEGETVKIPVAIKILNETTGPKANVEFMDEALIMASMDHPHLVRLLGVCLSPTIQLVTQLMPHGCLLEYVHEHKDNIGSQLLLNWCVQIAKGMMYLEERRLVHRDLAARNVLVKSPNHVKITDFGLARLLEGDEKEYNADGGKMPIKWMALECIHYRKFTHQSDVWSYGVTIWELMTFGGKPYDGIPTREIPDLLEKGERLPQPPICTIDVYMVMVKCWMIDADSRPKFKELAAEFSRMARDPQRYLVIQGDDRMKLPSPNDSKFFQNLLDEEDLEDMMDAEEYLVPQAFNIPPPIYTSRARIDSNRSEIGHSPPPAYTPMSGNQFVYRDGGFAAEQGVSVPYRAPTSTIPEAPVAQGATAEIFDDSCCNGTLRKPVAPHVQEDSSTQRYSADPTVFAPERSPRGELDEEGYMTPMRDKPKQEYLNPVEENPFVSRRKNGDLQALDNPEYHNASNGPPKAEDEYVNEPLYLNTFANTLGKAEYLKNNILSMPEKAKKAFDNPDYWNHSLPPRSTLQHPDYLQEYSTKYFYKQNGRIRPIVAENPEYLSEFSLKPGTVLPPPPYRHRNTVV
# [9] = target: Receptor tyrosine-protein kinase erbB-4 (Homo sapiens) (UniProt Q15303); settings: at 10 µM
# [10] = target: Focal adhesion kinase 1 (Homo sapiens) (UniProt Q05397); settings: at 1 µM
# Sequence of Focal adhesion kinase 1 (Homo sapiens) (Q05397 2-1052 limits assumed): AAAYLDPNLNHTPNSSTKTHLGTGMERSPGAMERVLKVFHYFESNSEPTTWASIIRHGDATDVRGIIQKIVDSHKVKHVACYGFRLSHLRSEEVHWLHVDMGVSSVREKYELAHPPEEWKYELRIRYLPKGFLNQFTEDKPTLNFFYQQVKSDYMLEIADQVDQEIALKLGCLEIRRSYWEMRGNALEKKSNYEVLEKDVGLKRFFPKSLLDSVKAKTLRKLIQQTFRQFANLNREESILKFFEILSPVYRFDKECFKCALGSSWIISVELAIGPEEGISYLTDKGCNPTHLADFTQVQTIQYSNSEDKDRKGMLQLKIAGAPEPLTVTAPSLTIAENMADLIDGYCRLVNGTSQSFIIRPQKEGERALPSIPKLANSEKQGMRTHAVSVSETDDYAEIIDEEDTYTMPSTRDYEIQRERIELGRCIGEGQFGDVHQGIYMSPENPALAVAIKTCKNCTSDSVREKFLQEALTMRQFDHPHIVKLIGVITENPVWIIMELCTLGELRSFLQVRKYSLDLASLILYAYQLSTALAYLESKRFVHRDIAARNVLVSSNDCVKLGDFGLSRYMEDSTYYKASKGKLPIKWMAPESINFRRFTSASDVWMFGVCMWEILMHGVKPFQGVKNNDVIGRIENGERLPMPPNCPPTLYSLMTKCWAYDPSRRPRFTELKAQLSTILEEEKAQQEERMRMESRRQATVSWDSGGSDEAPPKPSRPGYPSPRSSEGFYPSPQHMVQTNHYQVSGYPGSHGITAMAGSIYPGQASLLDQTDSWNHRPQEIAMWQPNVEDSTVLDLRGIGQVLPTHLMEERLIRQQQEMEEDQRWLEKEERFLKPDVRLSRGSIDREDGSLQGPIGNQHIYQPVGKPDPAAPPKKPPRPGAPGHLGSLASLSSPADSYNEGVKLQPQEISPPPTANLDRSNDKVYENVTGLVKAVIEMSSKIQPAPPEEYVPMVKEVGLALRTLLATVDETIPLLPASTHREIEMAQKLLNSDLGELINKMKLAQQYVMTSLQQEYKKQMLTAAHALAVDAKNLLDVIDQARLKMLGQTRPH
structure (smiles),measurement,setting,value
CC(C)n1cnc2c(NCc3ccccc3)nc(NCCCO)nc21,residual activity,[1],79%
same,residual activity,[2],111%
same,residual activity,[3],115%
same,residual activity,[4],121% (inactive)
same,residual activity,[5],104%
same,residual activity,[6],100%
same,residual activity,[7],88%
same,residual activity,[8],52%
same,residual activity,[9],45%
same,residual activity,[10],97%
